Records with an inconclusive call do not appear. Active and inactive are the calls of the source. How the source made its calls: active means hit-call score of the fitted dose curve at least 0.9, where 1 is the maximum; inconclusive means response in the unintended direction; inactive means score below 0.9.

For orientation: AC50 means the concentration at which the activity in the assay is half-maximal.

human Matrix Metalloproteinase-3 (MMP3), MMP3 (gene 4314), sequence (P08254 whole entry, looked up): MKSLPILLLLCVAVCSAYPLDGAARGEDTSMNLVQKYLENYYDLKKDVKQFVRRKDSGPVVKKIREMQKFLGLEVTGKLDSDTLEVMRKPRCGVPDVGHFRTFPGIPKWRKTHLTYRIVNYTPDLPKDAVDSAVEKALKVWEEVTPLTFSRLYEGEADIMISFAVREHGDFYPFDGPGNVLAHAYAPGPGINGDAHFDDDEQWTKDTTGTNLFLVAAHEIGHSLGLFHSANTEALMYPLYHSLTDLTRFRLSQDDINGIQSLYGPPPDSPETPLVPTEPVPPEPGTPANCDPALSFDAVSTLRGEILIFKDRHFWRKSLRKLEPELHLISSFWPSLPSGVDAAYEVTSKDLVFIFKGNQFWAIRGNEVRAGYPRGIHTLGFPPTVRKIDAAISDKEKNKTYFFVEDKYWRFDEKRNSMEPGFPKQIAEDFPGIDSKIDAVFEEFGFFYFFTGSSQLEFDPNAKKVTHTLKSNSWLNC
human Phosphodiesterase 4A1 (PDE4A1), PDE4A (gene 5141), sequence (P27815 whole entry, looked up): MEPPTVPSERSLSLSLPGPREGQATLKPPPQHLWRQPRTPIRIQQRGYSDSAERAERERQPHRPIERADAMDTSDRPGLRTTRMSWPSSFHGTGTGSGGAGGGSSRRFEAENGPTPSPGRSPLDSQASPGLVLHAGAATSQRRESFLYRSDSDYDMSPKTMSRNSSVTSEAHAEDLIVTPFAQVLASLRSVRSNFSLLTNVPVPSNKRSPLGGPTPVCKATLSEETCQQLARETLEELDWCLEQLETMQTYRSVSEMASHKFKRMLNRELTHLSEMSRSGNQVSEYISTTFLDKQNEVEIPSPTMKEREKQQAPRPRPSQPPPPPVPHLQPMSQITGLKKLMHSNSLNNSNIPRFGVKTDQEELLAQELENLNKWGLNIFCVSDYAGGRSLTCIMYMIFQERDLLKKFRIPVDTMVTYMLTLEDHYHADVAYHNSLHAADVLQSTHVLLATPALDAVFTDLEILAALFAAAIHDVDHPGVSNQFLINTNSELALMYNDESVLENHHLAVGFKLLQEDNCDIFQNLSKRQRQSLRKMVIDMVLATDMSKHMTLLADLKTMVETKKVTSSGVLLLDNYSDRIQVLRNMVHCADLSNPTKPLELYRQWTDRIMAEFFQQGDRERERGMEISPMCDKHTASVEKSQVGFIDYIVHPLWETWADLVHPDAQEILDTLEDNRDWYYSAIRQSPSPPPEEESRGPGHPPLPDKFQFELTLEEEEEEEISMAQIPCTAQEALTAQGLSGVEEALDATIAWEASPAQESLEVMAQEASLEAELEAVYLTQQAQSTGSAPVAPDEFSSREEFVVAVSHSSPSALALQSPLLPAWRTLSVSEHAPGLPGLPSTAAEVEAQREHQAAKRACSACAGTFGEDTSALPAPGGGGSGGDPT
human LYN Proto-Oncogene, Src family Tyrosine Kinase (LynA), LYN (gene 4067), sequence (P07948 whole entry, looked up): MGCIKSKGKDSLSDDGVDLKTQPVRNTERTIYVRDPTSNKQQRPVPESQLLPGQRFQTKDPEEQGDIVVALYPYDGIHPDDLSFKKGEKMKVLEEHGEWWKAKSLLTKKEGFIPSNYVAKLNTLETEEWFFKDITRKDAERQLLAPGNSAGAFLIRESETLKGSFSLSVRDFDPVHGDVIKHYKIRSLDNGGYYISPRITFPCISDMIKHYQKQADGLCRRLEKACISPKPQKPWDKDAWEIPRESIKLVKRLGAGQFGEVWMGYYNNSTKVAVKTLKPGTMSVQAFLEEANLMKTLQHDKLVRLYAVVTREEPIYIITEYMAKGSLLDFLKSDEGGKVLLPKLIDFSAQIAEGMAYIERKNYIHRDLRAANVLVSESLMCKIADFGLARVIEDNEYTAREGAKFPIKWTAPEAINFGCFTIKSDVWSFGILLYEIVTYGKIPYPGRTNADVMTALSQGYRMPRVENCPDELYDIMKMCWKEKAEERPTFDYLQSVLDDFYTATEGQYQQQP
human Mitogen-Activated Protein Kinase 1 (MAPK 1), MAPK1 (gene 5594), sequence (P28482 whole entry, looked up): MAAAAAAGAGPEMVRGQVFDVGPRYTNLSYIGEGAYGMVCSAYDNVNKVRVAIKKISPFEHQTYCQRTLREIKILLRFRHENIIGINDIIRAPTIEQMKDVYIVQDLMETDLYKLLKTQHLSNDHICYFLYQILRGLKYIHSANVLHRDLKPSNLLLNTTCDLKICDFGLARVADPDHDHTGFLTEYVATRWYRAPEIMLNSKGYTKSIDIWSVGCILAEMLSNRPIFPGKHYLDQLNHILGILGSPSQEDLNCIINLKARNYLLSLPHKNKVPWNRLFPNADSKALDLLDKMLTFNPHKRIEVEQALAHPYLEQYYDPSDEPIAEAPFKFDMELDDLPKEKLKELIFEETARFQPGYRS

The first experiment deals with Glycogen synthase kinase-3 beta (Homo sapiens) (UniProt P49841). Description: NVS_ENZ_hGSK3b: NovaScreen (NVS) Enzymatic Assay for human Glycogen Synthase Kinase-3 beta (GSK3b) (AID 2283165). Summed up: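 Recombinant enzyme with specific fluorescent substrate, 1 h, product separated by electrophoretic mobility shift. Primary duplicate screen at 25 uM; actives (e.g. 30% inhibition) followed in singleton concentration-response to 50 uM. Signal loss fitted versus DMSO.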
Glycogen synthase kinase-3 beta (Homo sapiens), sequence (P49841 whole entry, looked up): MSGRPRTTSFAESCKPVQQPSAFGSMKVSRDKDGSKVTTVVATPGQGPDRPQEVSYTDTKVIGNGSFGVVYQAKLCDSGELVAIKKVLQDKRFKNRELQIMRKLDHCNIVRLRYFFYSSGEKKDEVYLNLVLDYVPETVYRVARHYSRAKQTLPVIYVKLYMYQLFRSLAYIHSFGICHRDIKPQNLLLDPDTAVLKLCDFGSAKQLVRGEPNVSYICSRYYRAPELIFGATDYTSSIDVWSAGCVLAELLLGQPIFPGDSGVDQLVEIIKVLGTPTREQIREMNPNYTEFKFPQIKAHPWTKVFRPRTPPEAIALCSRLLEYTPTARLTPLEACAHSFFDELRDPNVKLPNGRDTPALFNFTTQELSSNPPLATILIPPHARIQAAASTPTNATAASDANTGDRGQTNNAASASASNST
`CN(C)c1ccccc1`: the outcome was inactive.

Regarding `CN(C)c1ccc(C(=O)c2ccc(N(C)C)cc2)cc1`, the compound was called inactive.

On to `O=C(Oc1ccc(Br)cc1)N1CCN2CCC1CC2`, for which the result was inactive.

With `CCN(CC)N=O`, the outcome was inactive.

As for `CN(C)[C@@H]1C(=O)C(C(N)=O)=C(O)[C@@]2(O)C(=O)C3=C(O)c4c(O)cccc4[C@@](C)(O)[C@H]3C[C@@H]12`, the AC50 was 25 µM (active).

For the compound `Cc1cccc(N)c1N`, the half-maximal activity concentration (AC50) is 27.9 µM (active).

As for `CC(O)CCO` (stereo unspecified), the outcome was inactive.

Take `Clc1ccccc1Cl`: the outcome was inactive.

As to `CCOC(=O)[C@]1(c2ccccc2)Oc2ccccc2[C@@H]1N`, the call was inactive.

In the case of `CCNS(=O)(=O)C(F)(F)C(F)(F)C(F)(F)C(F)(F)C(F)(F)C(F)(F)C(F)(F)C(F)(F)F`, the outcome was inactive.

Consider `O=[N+]([O-])C(Br)(CO)CO`, for which the call was inactive.

Turning to `Nc1ccc(N=Nc2ccccc2)cc1`, the outcome was inactive.

Regarding `OCCCl`, the call was inactive.

Take `Cc1ccc([N+](=O)[O-])cc1`: the compound was called inactive.

On to `CCN(CC)CCO`, for which the compound was classed as inactive.

As to `Nc1ccc(Cc2ccc(N)cc2)cc1`, the compound was called inactive.

The target of the next experiment is human LYN Proto-Oncogene, Src family Tyrosine Kinase (LynA), LYN (gene 4067) (UniProt P07948). Description: NVS_ENZ_hLynA: NovaScreen (NVS) Enzymatic Assay for human LYN Proto-Oncogene, Src family Tyrosine Kinase (LynA) (AID 2283173). The method, boiled down:
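Recombinant kinase with fluorescent substrate; product separated from substrate by electrophoretic mobility shift and read 1 h after dosing. Duplicate screen at 25 uM, then concentration-response up to 50 uM; activity scored as signal loss against DMSO.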
Regarding `Clc1ccc(Cl)c(Cl)c1`, the call was inactive.

Take `CN(C)C(=O)Nc1ccc(Cl)cc1`: the outcome was inactive.

As for `c1ccc(NNc2ccccc2)cc1`, the compound was classed as inactive.

The target in another experiment is human Mitogen-Activated Protein Kinase 1 (MAPK 1), MAPK1 (gene 5594) (UniProt P28482). Description: NVS_ENZ_hMAPK1: NovaScreen (NVS) Enzymatic Assay for human Mitogen-Activated Protein Kinase 1 (MAPK 1) (AID 2283175). The method, boiled down:
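Cell-free recombinant human MAPK1 enzymatic assay, fluorescence/electrophoretic mobility shift read at 1 h; loss of signal vs DMSO. Primary screen in duplicate at 25 uM; actives (e.g. ≥30% inhibition) run as concentration-response up to 50 uM.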
As for `O=C(Oc1ccc(Br)cc1)N1CCN2CCC1CC2`, the compound was called inactive.

As to `COC(=O)Nc1nc2ccccc2[nH]1`, the concentration at half-maximal activity (AC50) was 46.7 µM (active).

`CN(C)C(=O)Nc1ccc(Cl)cc1`: the call was inactive.

For the compound `O=[N+]([O-])c1ccc(Oc2ccc(Cl)cc2Cl)cc1`, the result was inactive.

The next experiment has as its target human Matrix Metalloproteinase-3 (MMP3), MMP3 (gene 4314) (UniProt P08254). Put plainly: NVS_ENZ_hMMP3: NovaScreen (NVS) Enzymatic Assay for human Matrix Metalloproteinase-3 (MMP3) (AID 2283185). The method, boiled down: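 Cell-free recombinant human MMP3 activity, fluorescence intensity read 1 h after dosing. Primary screen duplicate at 25 uM, actives retested in concentration series; loss of signal vs DMSO baseline.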
On to `Clc1ccc(Cl)c(Cl)c1`, for which the result was inactive.

`c1ccc2c(c1)-c1cccc3cccc-2c13`: the half-maximal activity concentration (AC50) is 5.24 µM (active).

Consider `CN(C)[C@@H]1C(=O)C(C(N)=O)=C(O)[C@@]2(O)C(=O)C3=C(O)c4c(O)cccc4[C@@](C)(O)[C@H]3C[C@@H]12`, for which the compound was called inactive.

Regarding `CN(C)C(=O)Nc1ccc(Cl)cc1`, the outcome was inactive.

As for `ClCCOCCCl`, the outcome was inactive.

The next experiment has as its target human Phosphodiesterase 4A1 (PDE4A1), PDE4A (gene 5141) (UniProt P27815). Description: NVS_ENZ_hPDE4A1: NovaScreen (NVS) Enzymatic Assay for human Phosphodiesterase 4A1 (PDE4A1) (AID 2283191). The method, boiled down: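 Cell-free recombinant human PDE4A1 with fluorescent substrate; product separated by electrophoretic mobility shift, 1 h. Screened at 25 uM, then up to 50 uM in concentration-response; loss of signal fitted against DMSO.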
For the compound `CN(C)c1ccc(C(=O)c2ccc(N(C)C)cc2)cc1`, the outcome was inactive.

Turning to `O=C(Oc1ccc(Br)cc1)N1CCN2CCC1CC2`, the compound was called inactive.

As for `CCNS(=O)(=O)C(F)(F)C(F)(F)C(F)(F)C(F)(F)C(F)(F)C(F)(F)C(F)(F)C(F)(F)F`, the call was inactive.

Source of the values: PubChem BioAssay (EPA / NIEHS).
